Screening data as filed in PubChem.
A selection: hits, their analogues and other compounds. The true share with any hit is near 18%.
TDP1 cell noCPT: qHTS for Inhibitors of human tyrosyl-DNA phosphodiesterase 1 (TDP1): qHTS in cells in absence of CPT | AID 686978, 2013 | DT40 Tdp1-/- hTDP1 cells, no CPT, ATP luminescence, 48 h | Potency, µM (highest dose often 46.2 µM), usual class: inhibitors | 420,000 tested, 15% active; also: nearly all actives have a fitted effect of over 55% in size
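Stably hTDP1-transfected Tdp1-null chicken DT40 cells were treated with library compounds minus camptothecin and grown for at least 48 hr at 37 °C, after which cellular ATP was quantified by luminescence.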
PLK1 PBD inh: inhibitors of human PLK1 polo-box domain binding. 360,000 tested, 2.8% active. P53350. Plk1 PBD binding of FITC phosphopeptide, fluorescence polarization. Potency, µM, most hits filed as inhibitors; also: series mostly up to about 57 µM; nearly all actives have a fitted effect of over 65% in size
TDP1 inh: inhibitors of human tyrosyl-DNA phosphodiesterase TDP1 | recombinant TDP1, AlphaScreen DNA substrate cleavage | Potency, µM (titrated, usually from 130 µM), most hits filed as inhibitors | 350,000 tested, 0.28% active; also: nearly all actives have a fitted effect of over 40% in size
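Enzyme-compound mixtures sat 15 min at room temperature, followed by a 5 min reaction with 15 nM final substrate and 10 min with AlphaScreen beads. Recombinant human Tdp1 was used at 1 nM final.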
TDP1 cell CPT: growth inhibition of DT40 Tdp1-/-;hTDP1 cells with camptothecin (screen for TDP1 inhibitors); chicken DT40 Tdp1-/-;hTDP1 cells + 20 nM CPT, ATP luminescence, 48 h; Potency, µM (top dose mostly 46.2 µM), most hits filed as inhibitors; 420,000 tested, 12% active; AID 686979; also: nearly all actives have a fitted effect of over 55% in size
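Chicken DT40 Tdp1-/- cells complemented with human TDP1, 400 cells/well, exposed to compounds plus 20 nM camptothecin for at least 48 h at 37 C; viability read as ATP content by CellTiter-Glo luminescence.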
VDR inh: vitamin D3 receptor (human) inhibition; P11473; VDR-SRC2-3 peptide fluorescence polarization, 2 h; Potency, µM, hits mostly inhibitors; 400,000 tested, 0.93% active
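Reagent solutions, kept cold and dark, are dispensed first; compounds are then pinned in at 23 nl, plates briefly spun, and incubated 2 h at ambient temperature. Inhibition of VDR–SRC2-3 peptide binding is read by fluorescence polarization.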
KAT2A inh: GCN5L2 (KAT2A) acetyltransferase inhibition | Q92830 | GCN5L2 HAT assay, ThioGlo1 CoA-SH fluorescence | Potency, µM (top dose mostly 58.9 µM), hits mostly inhibitors | 390,000 tested, 0.21% active
Target sequence (Q92830 whole entry, looked up): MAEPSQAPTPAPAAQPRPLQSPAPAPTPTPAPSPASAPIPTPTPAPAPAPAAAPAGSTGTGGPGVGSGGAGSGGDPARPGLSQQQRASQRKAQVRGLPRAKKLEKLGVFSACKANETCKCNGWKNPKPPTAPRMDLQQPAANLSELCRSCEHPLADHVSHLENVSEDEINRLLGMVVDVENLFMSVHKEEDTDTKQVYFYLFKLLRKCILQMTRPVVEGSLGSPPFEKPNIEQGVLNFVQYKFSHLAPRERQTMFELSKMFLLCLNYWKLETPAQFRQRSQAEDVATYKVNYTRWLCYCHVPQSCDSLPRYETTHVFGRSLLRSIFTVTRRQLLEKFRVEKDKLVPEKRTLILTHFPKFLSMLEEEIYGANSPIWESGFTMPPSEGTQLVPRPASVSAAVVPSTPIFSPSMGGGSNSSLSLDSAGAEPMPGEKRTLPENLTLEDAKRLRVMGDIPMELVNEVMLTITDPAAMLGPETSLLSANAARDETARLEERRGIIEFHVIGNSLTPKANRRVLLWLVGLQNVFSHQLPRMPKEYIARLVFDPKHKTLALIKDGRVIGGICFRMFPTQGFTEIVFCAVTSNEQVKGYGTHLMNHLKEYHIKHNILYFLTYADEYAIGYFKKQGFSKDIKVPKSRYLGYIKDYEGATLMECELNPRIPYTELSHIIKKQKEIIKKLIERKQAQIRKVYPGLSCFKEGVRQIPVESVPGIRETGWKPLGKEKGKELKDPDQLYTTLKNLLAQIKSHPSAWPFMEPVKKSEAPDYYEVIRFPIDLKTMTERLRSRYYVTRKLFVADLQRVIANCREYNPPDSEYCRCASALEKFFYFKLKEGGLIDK
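Fluorescence readout, Ex340nm/Em540nm: ThioGlo1 (50uM final) reacts with free CoA thiol released as 20nM GCN5L2 acetylates H3(1-25) peptide (75uM) using acetyl-CoA (70uM). Compound and enzyme sat 15 min beforehand; 20 min room-temperature reaction.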
A number is an active result; n = inactive; u = inconclusive; x = no result given; [ ] = another dose, or the depositor's remark. Calls follow the shape of the dose curve; as a rule, active = well fitted curve in the direction sought with a large enough effect; inconclusive = small, poorly fitted or top-dose-only effect, or another doubt; inactive = no such curve, though single readings can be large; an effect the other way counts as inactive or inconclusive.

SMILES	TDP1 cell noCPT	PLK1 PBD inh	TDP1 inh	TDP1 cell CPT	VDR inh	KAT2A inh
O=C(c1ccccc1C(F)(F)F)N1CCOc2c(cc(-c3nc4ccccc4s3)cc2OC2CCOC2)C1 (centres undefined)	n	x	x	n[9.04 µM]	x	x
Cc1cccc(C)c1NC(=O)C(c1ccccc1)N1CCC2(CC1)OCCO2 (centres undefined)	n	n	x	n	n	x
O=C(CN1C(=O)NC2(CCCC2)C1=O)N1CCN(c2cccc(C(F)(F)F)c2)CC1	21µM	n	n	u	n	n
COc1ccc(N(CC(=O)NCCSc2ccccc2)S(=O)(=O)c2ccccc2)c(OC)c1	13µM	n	n	u	n	n
Cc1nc(-c2ccc(Cl)cc2)sc1CCNC(=O)c1ccc(C(F)(F)F)cc1	11.6µM	x	n	8.2µM	n	n
Cc1cccc2cc(C#N)c(NCCCNS(=O)(=O)c3ccc(Cl)cc3)nc12	u	n	x	18.4µM	n	n
CC1(C(=O)NS(=O)(=O)c2ccccc2C(F)(F)F)CCN1C(=O)COc1ccc(Cl)cc1 (centres undefined)	n	n	x	n	x	x
CNc1nc(NC)c2cn[nH]c2n1	n	n	x	n	n	x
CC1(C(=O)NCc2ccccc2Br)CCN1C(=O)CCc1ccc(Cl)cc1Cl (centres undefined)	n	n	x	u	x	x
O=C(c1cnn2c1NC(c1ccco1)CC2C(F)(F)F)N1CCN(c2cccc(Cl)c2)CC1 (centres undefined)	8.2µM	n	n	16µM	n	u
O=C(CSc1ccccc1)N1CCc2c([nH]c3ccccc23)C1c1ccc(F)cc1 (centres undefined)	u	x	n	u	n	n
COc1cc(/C=N\NC(=O)c2ccc(-c3ccccc3)cc2)cc(OC)c1O	n	n	n	u	n	n
CC1(Cc2ccccc2F)C(=O)Nc2c(Cl)ccc(Cl)c21 (centres undefined)	u	n	x	u	x	x
CSc1ccc(CCNC(=O)C(C)n2nc(C)c3c(C)n(-c4ccccc4)nc3c2=O)cc1 (centres undefined)	u	x	n	u	n	n
O=C(CCNc1cccc(F)c1)c1cccc([N+](=O)[O-])c1	4.11µM	u	n	5.8µM	89.1µM	n
COc1ccc(C(c2c(O)cc(C)n(Cc3ccco3)c2=O)N2CCN(c3ccccc3)CC2)cc1 (centres undefined)	n	x	n	n	n	n
CCOC1=C2[C@H](c3ccccc3)N(S(=O)(=O)c3ccc(C)cc3)[C@H](C(C)C)[C@H]2n2c(=O)n(-c3ccccc3)c(=O)n2C1	n	n	x	n	x	x
COc1ccc(OC)c(-n2c(-c3cccc(O)c3)n[nH]c2=S)c1	n	27µM	n	n	n	n
COC(=O)c1c(NC(=O)CSc2ccccc2N)sc(C)c1C	u	n	n	u	n	n
CCc1nnc(NS(=O)(=O)c2ccc(NC(=O)c3cccc(OC)c3)cc2)s1	n	n	n	n	n	n
COc1cc2c(cc1OC)C1=NC(=O)CN1C(SCc1ccccc1)=N2	9.2µM	26.7µM	n	18.4µM	n	u
COc1ccc(C)cc1-n1nnc(C(=O)Nc2cccc(SC)c2)c1C	u	x	n	u	n	n
O=C(CSc1ncc(-c2ccc(F)cc2)n1Cc1ccco1)Nc1nccs1	21µM	n	n	u	n	n
CS(=O)(=O)c1ccc(Cn2c3c(c4cc(F)cc(F)c42)CCC[C@H]3CC(=O)O)cc1	n	x	n	n	25.1µM	n
O=C(N/N=C/c1ccc(O)cc1)c1cc(-c2ccc3c(c2)OCO3)n[nH]1	n	n	n	n	n	n
SMILES	TDP1 cell noCPT	PLK1 PBD inh	TDP1 inh	TDP1 cell CPT	VDR inh	KAT2A inh
CCOC(=O)c1ccc(NS(=O)(=O)c2c(N)n(C)c(=O)n(C)c2=O)cc1	u	n	x	16µM	n	x
O=C1CC(C(=O)N2CCc3ccccc32)CN1c1ccc(F)cc1 (centres undefined)	u	n	n	u	n	n
NC(=NCCc1c[nH]c2ccccc12)NS(=O)(=O)c1ccc(F)cc1	u	n	n	u	n	n
O=C(O)c1ccc(-n2cccc2/C=N\NC(=O)c2cc3cc(Br)ccc3o2)cc1	n	21µM	1.1µM	n	n	u
CC(=O)n1nc(-c2ccc(Cl)cc2)nc1NCc1ccco1	u	21µM	n	u	u	n
Cn1nc2c3cc(F)ccc3n(Cc3ccc(F)cc3)cc-2c1=O	u	n	x	n	n	n
CN(CCCC(=O)NC1CC(C)(C)NC(C)(C)C1)S(=O)(=O)c1ccc([N+](=O)[O-])cc1	n	n	n	n	n	n
O=C(O)c1ccccc1C(=O)N1N=C2/C(=C/c3cccc([N+](=O)[O-])c3)CCCC2C1c1cccc([N+](=O)[O-])c1 (centres undefined)	n	67µM	n	n	n	n
O=C(CN1C(=O)NC2(CCc3ccccc32)C1=O)Nc1ccc(Cl)cc1F (centres undefined)	u	n	x	n	x	x
COC(=O)C[C@@H]1C=C[C@H](NC(=O)c2ccccc2)[C@@H](CO)O1	n	n	x	n	x	x
Cc1ccc2c(c1)cc(C(=O)NCc1ccc(F)cc1)n2C	u	x	n	u	n	n
O=C(NCCCc1nc2ccccc2n1Cc1ccc(Cl)cc1)c1ccco1	16µM	x	n	u	n	n
COc1ccc(-c2nc(N)ncc2Oc2ccccc2Br)c(O)c1	u	n	n	n	n	n
Cc1cccc(CN2CCN(Cc3nc4c(s3)CCCC4)CC2CCO)n1 (centres undefined)	n	n	n	n	n	n
CN1/C(=C/C=C(C#N)C#N)C(C)(C)c2ccccc21	n	u	n	n	n	n
CCCN(CC(=O)Nc1ccccc1OC)Cc1c(O)ccc2ccccc12	n	9.5µM	n	n	u	n
CCC(Sc1nc2ccccc2c2nc(CCn3c(C)nc4ccccc43)nn12)C(=O)Nc1ccc(F)cc1 (centres undefined)	2.31µM	x	n	u	n	n
COc1ccc(-c2nc3ccccn3c2NCc2ccc3c(c2)OCO3)cc1	u	n	n	n	n	n
COc1ccc(OC)c(C2CC(=O)c3c([nH]c(C(=O)OC(C)C)c3C)C2)c1 (centres undefined)	0.82µM	n	n	0.82µM	n	u
CCN(CC)S(=O)(=O)c1ccc(C(O)=C(C#N)c2nc3ccccc3n2C)cc1	13µM	n	x	16µM	n	x
O=S1(=O)c2ccccc2OC(COCc2ccccc2)CN1Cc1ccccc1 (centres undefined)	u	n	n	u	n	n
O=C(Nc1ccc(F)cc1)C(CCc1ccccc1)N1CCN(c2ccncc2)CC1 (centres undefined)	23µM	n	x	16µM	x	x
C=CCN(c1ccccc1OC)S(=O)(=O)c1cccc(C(=O)NCC(c2ccc(OC)cc2)N2CCCC2)c1 (centres undefined)	7.3µM	n	x	3.7µM	n	x
CC(C)NC[C@@H](O)COc1ccccc1-n1cccc1	u	x	n	u	n	n
O=C(NCc1ccc(F)cc1)c1cccc2c1C(=O)N(Cc1cccnc1)C2	n	27µM	n	n	n	n
